# The list is not random: actives were taken first. Their share in the collection is about 19%.
# Chronic BCR inh = blocks chronic active B-cell receptor signaling; ABC-DLBCL IkBa-CBG/CBR reporter, luminescence ratio, 4 h; Potency, µM (titrated, usually from 46.1 µM), for the others: top-dose activity change, negative = inhibition, most hits filed as inhibitors; actives 0.05% (n = 340,000); active = well fitted inhibition curve with a large enough effect in the signal ratio, with a control signal flat, not every such curve was filed as active; inconclusive = small, poorly fitted or top-dose-only effect, or effect the other way, or a change in a side signal; the % refers to the signal ratio;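 note: potency is the fitted concentration of half-maximal effect; plate controls were basal doxycycline-induced cells for no effect and cells given 10 µM MG132 for full effect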
#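 TMD8 ABC-DLBCL cells carrying doxycycline-inducible green luciferase fused to IkappaBalpha plus unfused red luciferase were exposed to compounds (up to 46 uM) for 4 hrs at 37C. Activity came from the overlap-corrected green/red luminescence ratio.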
# IL1B secr inh = blocks inflammasome-driven IL-1 beta release; THP-1 LPS/ATP IL-1B secretion, AlphaLISA, 16 h; active compounds read low; activity change, % at 57.5 µM; actives 4.7% (n = 360,000); AID 743279; in the data active = activity change below about -50%; inconclusive = mostly about -30% to -49%; note: % is set by controls: 0 for no effect and ±100 for the full control effect
#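 THP-1 cells pretreated 1 hr with compounds (up to 57.5 uM final), then stimulated with LPS (250 ng/mL final) plus ATP (1.25 mM final); secreted IL-1B measured by AlphaLISA after 16 hr, decreased signal indicating inhibition.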
# SW480 rereplic = DNA re-replication induction in SW480 cells; actives 1.8% (n = 340,000); Potency, µM (series often up to 46.1 µM), inactives show at the top dose re-replication activation, hits mostly activators; SW480 DNA re-replication, Hoechst DNA content imaging, 48 h; note: potency is the fitted concentration of half-maximal effect; % of control where 0% means no effect; nearly all actives have a fitted effect of over 55% in size
#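 Readout is total intensity of Hoechst-stained nuclei, excited at 405 nm and collected at 500-530 nm. Compound treatment lasted 48 hr at 37 C in 5% CO2 before staining.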
# MCF10A rereplic = induces DNA re-replication in MCF 10a normal breast cells | Potency, µM (titrated, usually from 46.1 µM), inactives show at the top dose activity, positive = re-replication, most hits filed as activators | actives 2.9% (n = 350,000) | MCF 10A DNA re-replication, Hoechst nuclear intensity, 48 h; note: potency is the fitted concentration of half-maximal effect; % of control where 0% means no effect; nearly all actives have a fitted effect of over 50% in size
# DT40 TDP1 no CPT = qHTS for Inhibitors of human tyrosyl-DNA phosphodiesterase 1 (TDP1): qHTS in cells in absence of CPT. AID 686978, 2013. DT40 Tdp1-/- hTDP1 cells, no CPT, ATP luminescence, 48 h. actives 15% (n = 420,000). Potency, µM (top dose mostly 46.2 µM), inactives show top-dose activity change, negative = growth inhibition, actives largely listed as inhibitors; note: potency is the fitted concentration of half-maximal effect; % is set by controls: 0 for no effect and ±100 for the full control effect; nearly all actives have a fitted effect of over 55% in size
#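 Chicken DT40 Tdp1-/- cells stably complemented with human TDP1 were seeded at 400 cells/well with DMSO in place of 20 nM camptothecin. After compound pinning, cells grew at least 48 hr at 37 °C; viability read by CellTiter-Glo luminescence.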
# DT40 TDP1 CPT = DT40-hTDP1 cell growth loss with CPT; chicken DT40 Tdp1-/-;hTDP1 cells + 20 nM CPT, ATP luminescence, 48 h; actives 12% (n = 420,000); Potency, µM (doses to about 46.2 µM), for inactives: at the highest dose activity change, negative = growth inhibition, most hits filed as inhibitors; note: potency is the fitted concentration of half-maximal effect; % is set by controls: 0 for no effect and ±100 for the full control effect; nearly all actives have a fitted effect of over 55% in size
#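 Cell growth measured by CellTiter-Glo luminescence after a minimum 48 h, 37 C compound exposure with 20 nM CPT in Tdp1-knockout DT40 cells stably expressing hTDP1, seeded 400/well; qHTS titration format.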
# * marks the source's active call; other numbers are inactive results; ? = inconclusive; · = no result given; [ ] = another dose, or the depositor's remark. Unless noted, calls come from the whole dose curve; as a rule, active = well fitted curve in the direction sought with a large enough effect; inconclusive = small, poorly fitted or top-dose-only effect, or another doubt; inactive = no such curve, though single readings can be large; an effect the other way counts as inactive or inconclusive.
SMILES,Chronic BCR inh,IL1B secr inh,SW480 rereplic,MCF10A rereplic,DT40 TDP1 no CPT,DT40 TDP1 CPT
COc1ccc(-n2c(CCC(=O)O)ccc2-c2ccc(F)cc2)c(OC)c1,1%,13,-6%,0%,-1%,2%
Cc1ccc(Cn2c(C)nc3ccc([N+](=O)[O-])cc3c2=O)cc1,7%,-13,-8%,-4%,21µM*,18µM*
COc1cccc(CNC(=O)Cn2ccc3cc(S(=O)(=O)N4CCCCCC4)ccc32)c1,0%,?,-10%,-1%,?,-9%
CCN(CC(=O)NCc1ccc(Cl)cc1)C(=O)C1CCN(S(=O)(=O)c2ccc(OC)c(OC)c2)CC1,7%,-12,1%,-1%,-25%,-7%
CCN(CC)c1nc(-c2ccc(C(=O)NN)cc2)nc(-c2ccc(C(=O)NN)cc2)n1,?,6,-10%,6%,-24%,-10%
CCCNC(=O)C1(CC2CC(c3ccccc3)=NO2)CCN(C(=O)c2ccccc2)CC1 (configuration not stated),?,16,-3%,20%,5%,6%
COc1ccccc1CNC(=O)CCC1N=C2c3ccccc3N=C(SCc3ccc(Cl)cc3)N2C1=O (configuration not stated),1%,·,·,·,?,?
O=C1CCC(C(=O)N2CCCCCC2)CN1CCc1ccc(Cl)cc1 (configuration not stated),-12%,-9,-8%,0%,-1%,-26%
CCOC(=O)N1CCC(NC(=O)c2cccc3c2C(=O)N(c2ccc(OC)cc2)C3)CC1,5%,0,2%,7%,?,15µM*
COc1ccc(C(=O)Nc2ccc3nc(N4CCC(C)CC4)cc(C)c3c2)cc1,·,·,·,·,16µM*,23µM*
CC(C)C[C@H]1CN(CCCC[C@H]2CNC(=O)C(=O)N2CCC2CCCCC2)C(=O)C(=O)N1CCc1ccccc1,·,?,·,·,18µM*,?
C/C(=N\NC(=O)C1CCCN(S(=O)(=O)c2ccccc2)C1)c1ccncc1 (configuration not stated),-11%,-7,-1%[9.22 µM],-1%,-16%,-9%
O=C(NCCc1ccc(O)c(Br)c1)c1ccc(Br)o1,·,0,·,·,-23%,-13%
COc1ccc(N2CC(O)=C(c3nc4ccccc4s3)C2=N)cc1,0%,29,6%,-1%,-15%,-27%
NC(=S)NN=C1CCC(C2CCCCC2)CC1 (configuration not stated),·,?,0%,21%,3.7µM*,5.8µM*
Cc1cc(OCC(=O)NC(C)c2ccccc2)ccc1[N+](=O)[O-] (configuration not stated),-1%,-7,-19%,17%,16µM*,18µM*
CC1CCC(NC(=O)CCS(=O)(=O)c2ccc3c(c2)NC(=O)CS3)CC1 (configuration not stated),3%,4,-3%,15%,10%,-15%
O=C(CCN1C(=O)c2ccccc2S1(=O)=O)N1CCN(c2ccc(F)cc2)CC1,-6%,18,-27%,-8%,-22%,-28%
CCCCCCn1c(=O)n2n(c1=O)C[C@]1(OC(=O)NC3CCCC3)CN(S(=O)(=O)c3ccc(C)cc3)C[C@]1(O)C2,·,-11,·,·,23µM*,?
O=C(NCc1nc2ccccc2[nH]1)c1cccs1,5%,8,-17%,3%,0%,-7%
